{
  "source": "the supplement of paper PMC10681739",
  "data": [
    {"target": "T1, ETS1 (UniProt P14921)", "T1 sequence": "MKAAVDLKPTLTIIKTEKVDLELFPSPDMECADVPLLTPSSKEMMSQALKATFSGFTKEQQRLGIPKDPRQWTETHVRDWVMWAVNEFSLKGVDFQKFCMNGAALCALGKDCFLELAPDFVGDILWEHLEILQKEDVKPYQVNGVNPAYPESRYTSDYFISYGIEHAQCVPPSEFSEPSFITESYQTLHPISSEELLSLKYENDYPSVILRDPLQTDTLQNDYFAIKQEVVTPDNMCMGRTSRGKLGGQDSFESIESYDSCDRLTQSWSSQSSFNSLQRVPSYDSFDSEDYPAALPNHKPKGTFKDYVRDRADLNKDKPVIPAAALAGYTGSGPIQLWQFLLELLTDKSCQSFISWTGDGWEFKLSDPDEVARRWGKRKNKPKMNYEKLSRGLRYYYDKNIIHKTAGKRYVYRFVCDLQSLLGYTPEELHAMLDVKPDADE", "assay": "TF binding intensity (PBM fluorescence), negative control probe (arbitrary fluorescence units); higher = stronger binding", "description": "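gcPBM negative-control 36-bp genomic probes lacking TF binding sites. Each was incubated with recombinant human ETS1 or RUNX1 alone and detected by antibody fluorescence. Values are medians over replicate spots (4 spots for the ETS1-RUNX1 arrays, 3 for the ETS1-ETS1 array). The probes sit in constant array flanks that are not printed.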", "values": [
      {"sequence": "GGGGCCTCGAAGGTCCTCCTGGACTGCAAGAGAGGA (protein concentration 10 nM)", "TF binding intensity": 131},
      {"sequence": "GTGTCTGCCTCATTGGCGAAGGCCAGCCTCTGAGCC (protein concentration 10 nM)", "TF binding intensity": 140},
      {"sequence": "GTTAAGTACCTGAATGAGCACTGGACCAGAGCCGGG (protein concentration 10 nM)", "TF binding intensity": 106},
      {"sequence": "ATAATGGAAAGCGAAACCGCAGATTAAGCAGGGACT (protein concentration 1 nM)", "TF binding intensity": 398},
      {"sequence": "TCCTCAAAATTAAGGTGCGGTGCCAGGCGCAGTGGC (protein concentration 1 nM)", "TF binding intensity": 374},
      {"sequence": "ACCTGGGTCTCTGACAGACACCCCAAACTTCAGTTC (protein concentration 10 nM)", "TF binding intensity": 102},
      {"sequence": "AAGTATTGTAGTTGTTGTGGTAAAAACAGATAGATA (protein concentration 1 nM)", "TF binding intensity": 529},
      {"sequence": "ACGACTCTTCCCAAGCAGCGGGAGGATCTAGGCCCA (protein concentration 10 nM)", "TF binding intensity": 102},
      {"sequence": "TGGACTATATCAAGTGTGAACGATCATACTTGTTAT (protein concentration 10 nM)", "TF binding intensity": 124},
      {"sequence": "TTTTTTTTTTTGGTCTGTGGTTTTGGAGTTTTTGTT (protein concentration 1 nM)", "TF binding intensity": 716},
      {"sequence": "ATGGCCAGTTCACAGTGAGCCAAAGTCCTCCTCACA (protein concentration 10 nM)", "TF binding intensity": 94.5},
      {"sequence": "AGTTATTCTAGCTCAAACCAAGTTATTTTTCACTTT (protein concentration 10 nM)", "TF binding intensity": 108},
      {"sequence": "TTTTTCTTTTAATTTTTCTTTTTTATTCTATTTTTT (protein concentration 10 nM)", "TF binding intensity": 117},
      {"sequence": "TTATAGGTGAGAGCTACCATGCCTGGTCCTATTTAA (protein concentration 10 nM)", "TF binding intensity": 97.6},
      {"sequence": "ACTGATCATCTGAAATGTGGCTAGTGTGAAAATGAA (protein concentration 1 nM)", "TF binding intensity": 532},
      {"sequence": "GGTATCGAGCTCGGGGGACTGGGCTGCGGGGGACGT (protein concentration 10 nM)", "TF binding intensity": 264},
      {"sequence": "TTCTTCCCACCGCAGGGCATCTGCACGGGCCGCTCA (protein concentration 10 nM)", "TF binding intensity": 125},
      {"sequence": "ACTTTCTATGAGGCTGCCACTCCTGGTACCACACAT (protein concentration 10 nM)", "TF binding intensity": 133},
      {"sequence": "GTATTTTGGGCGATAACACTTTCTCTACTTCTAAAA (protein concentration 10 nM)", "TF binding intensity": 116},
      {"sequence": "TCTCTCTGCTCTGTGAACTCTAGCTGTCTTGGCTTC (protein concentration 10 nM)", "TF binding intensity": 142},
      {"sequence": "GTTCCAGGCATTGTACTGAGGGGAGGCCCTCCTGTG (protein concentration 10 nM)", "TF binding intensity": 109},
      {"sequence": "TAAATAAATAAACACTTTAGCACATTGACTTTAGAG (protein concentration 10 nM)", "TF binding intensity": 111},
      {"sequence": "AGTTCAAAAAAGCCCAAATGCTATAGGGACAACAAC (protein concentration 10 nM)", "TF binding intensity": 148},
      {"sequence": "ACCTCATCGAAAGTCTCTCTGGAGGCTGAGTTTGTC (protein concentration 10 nM)", "TF binding intensity": 123},
      {"sequence": "AGAAAGGCATGTCTCCAGGCTCTAAAGAGGCAAAGG (protein concentration 10 nM)", "TF binding intensity": 117},
      {"sequence": "GCAAAGCGGGCGAGTGGCCTGGAGAGAGGGAGCAGC (protein concentration 10 nM)", "TF binding intensity": 150},
      {"sequence": "TAGTCCTGGAAAGGTCATGTCAACCCTCCTGCATAT (protein concentration 10 nM)", "TF binding intensity": 115},
      {"sequence": "AAAACTAAAAGTAGAACCACCATATGATCCAGTAAT (protein concentration 1 nM)", "TF binding intensity": 504},
      {"sequence": "GGGGGTATAGGGGAGCAGTCCCATGTAGTAGTAGAA (protein concentration 10 nM)", "TF binding intensity": 172},
      {"sequence": "GAAGAGCAGGCCTGGCGTCTGCCCGTGCCAGTGTTT (protein concentration 10 nM)", "TF binding intensity": 102},
      {"sequence": "CTGGGCCATTAACCTCAGCAGAAAAATGCTTTTTGC (protein concentration 10 nM)", "TF binding intensity": 97.6},
      {"sequence": "AACTGTGACGTTACATTGCAAGGGCATGAATACAGG (protein concentration 10 nM)", "TF binding intensity": 131},
      {"sequence": "CTCCTAATTCTGCATGCAACACTCTCCAGAGAGCTG (protein concentration 10 nM)", "TF binding intensity": 136},
      {"sequence": "ATAGTACAAGCACTAGTCAAAGCTAGAGGTCACTCT (protein concentration 10 nM)", "TF binding intensity": 111}
    ]}
  ]
}
